For one assay, the target named is Albumin (Bos taurus) (UniProt P02769). The experiment in a line: compounds binding labelled BSA control protein – biochemical, small-molecule microarray, Alexa647 label, 635/667 nm fluorescence, artefact control for SMM control protein annotation, profiling panel (AID 1118).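 Note: score merges 667 nm emission intensity and signal-to-noise per printed compound spot.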 The conditions noted are these: BSA-A647 binding, fluorescence 635 nm, higher = more signal.

A short description of assay [1]: probe aXIP binding to arrayed compounds – biochemical, NeuroSMM set, 635/667 nm fluorescence, primary screen (AID 1119).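 Note: probe is the protein aXip251-270 applied at 1 µg/mL to compound-printed slides; binding of probe to printed compounds measured as 667 nm fluorescence plus signal to noise.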 Particulars: small-molecule microarray, higher = more signal, called active from +8 up or from −8 down.
A short description of assay [2]: probe aNOTCH3 binding on compound microarray – biochemical, small-molecule microarray, 635/667 nm fluorescence, primary screen (AID 1120).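 Note: probe is a biotin-tagged antibody raised against NOTCH3 rather than NOTCH3 protein; score merges spot fluorescence near 667 nm with spot signal to noise.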 Particulars: higher = more signal.
Assay [3] is described as follows: probe aNOTCH2 binding on compound microarray – biochemical, small-molecule microarray, 635/667 nm fluorescence, primary screen (AID 1121).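 Note: score merges feature fluorescence read at 667 nm with its signal to noise.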 Particulars: higher = more signal.
For assay [4], the target named is Carbonic anhydrase 2 (Homo sapiens) (UniProt P00918). The experiment in a line: compounds binding carbonic anhydrase 2 – biochemical, small-molecule microarray, Alexa647-labelled CAII, profiling panel (AID 1122). Particulars: CAII-A647 binding fluorescence, higher = more signal.
Assay [5] in a line: COS7 lysate on small-molecule microarray, probe aHis, 635 nm (AID 1123).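 Note: z-score combines 667nm fluorescence intensity with signal-to-noise per printed compound spot.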 The conditions noted are these: COS7 cell lysate, fluorescence, higher = more signal.
Assay [6] can be described thus: probe aLAP1 signal on lysate-treated microarray – cell lysate, small-molecule microarray, COS7 lysate, primary screen (AID 1124).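 Note: lysate comes from COS7 cells expressing LAP1 and is applied at 0.3 µg/mL; score merges spot fluorescence near 667 nm with signal-to-noise over triplicate slides.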 The conditions noted are these: probe aLAP1, fluorescence, higher = more signal.
The next assay deals with Sam68 (KHDRBS1). The experiment in a line: compounds binding KHDRBS1 protein – biochemical, small-molecule microarray, 635 nm fluorescence, primary screen (AID 1125).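 Note: score merges 667 nm channel intensity with signal to noise over triplicate slides.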 Particulars: higher = more signal.
The test system of assay [7] is Chordin-like protein 2 (CHRDL2). In words: compounds binding chordin-like 2 – biochemical, small-molecule microarray, 635 nm fluorescence, primary screen (AID 1126).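 Note: printed compound slides probed with Chrdl2 protein at 4 µg/mL for 1 h at 4 C; score merges 667 nm emission intensity with signal to noise over three replicate slides.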 Particulars: fluorescence 635 nm, higher = more signal.
In assay [8] the target is Concanavalin-A (Canavalia ensiformis) (UniProt P02866). In words: compounds binding concanavalin A lectin – biochemical, small-molecule microarray, Alexa647 label, 635 nm, artefact control for SMM control protein annotation, primary screen (AID 1127).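 Note: z combines 667 nm emission intensity with signal-to-noise across three replicate slides.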 Particulars: ConA-A647 binding fluorescence, higher = more signal.
Chain of Concanavalin-A (Canavalia ensiformis) (P02866 whole entry, looked up): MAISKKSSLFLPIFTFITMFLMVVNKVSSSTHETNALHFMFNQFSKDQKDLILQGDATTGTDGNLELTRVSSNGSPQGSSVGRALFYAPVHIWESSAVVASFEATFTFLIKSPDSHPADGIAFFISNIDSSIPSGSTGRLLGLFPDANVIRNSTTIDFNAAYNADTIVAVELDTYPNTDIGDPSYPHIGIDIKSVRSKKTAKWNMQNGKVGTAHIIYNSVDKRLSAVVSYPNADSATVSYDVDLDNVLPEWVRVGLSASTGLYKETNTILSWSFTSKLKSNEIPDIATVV
The nature of assay [9]: compounds binding Alexa647 anti-His antibody – biochemical, small-molecule microarray, 635 nm fluorescence, artefact control for SMM control protein annotation, primary screen (AID 1128).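 Note: score merges feature fluorescence with signal-to-noise for each printed compound spot.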 The conditions noted are these: higher = more signal.
The subject of assay [10] is Human papillomavirus type 1a E7 protein (residues 1-88). The experiment in a line: HPV1a E7 small-molecule binders, primary screen, biochemical, small-molecule microarray, residues 1-88, 635 nm (AID 1129). Particulars: small-molecule microarray binding, fluorescence 635 nm; higher = more signal.
Assay [11] concerns the target Focal adhesion kinase 1 (Homo sapiens) (UniProt Q05397). In words: PTK2 protein binding on printed compound slides – biochemical, small-molecule microarray, 635/667 nm fluorescence, BSA, DTT, primary screen (AID 1130).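 Note: composite of spot emission at 667 nm and signal to noise over triplicate slides.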 The conditions noted are these: 635 nm fluorescence, higher = more signal.
Assay [12] deals with Fibrinogen (Alexa647-labelled). The experiment in a line: Alexa647-fibrinogen binding to printed small molecules – biochemical, small-molecule microarray, 635/667 nm fluorescence, artefact control for SMM control-protein annotation, profiling panel (AID 1131).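 Note: z-score merges 667 nm fluorescence with per-spot signal-to-noise over triplicate slides.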 The conditions noted are these: fibrinogen-A647 binding fluorescence, higher = more signal.
Assay [13] addresses Follistatin (Homo sapiens) (UniProt P19883). In words: FST protein binding to printed compounds – biochemical, small-molecule microarray, 635/667 nm fluorescence, primary screen (AID 1132). Particulars: 635 nm fluorescence, higher = more signal.
The target of assay [14] is Fibroblast growth factor 2 (Homo sapiens) (UniProt P09038). In words: basic fibroblast growth factor binding to printed compounds – biochemical, small-molecule microarray, 635/667 nm fluorescence, primary screen (AID 1133). The conditions noted are these: FGF2, fluorescence 635/667, higher = more signal.
Chain of Fibroblast growth factor 2 (Homo sapiens) (P09038 whole entry, looked up): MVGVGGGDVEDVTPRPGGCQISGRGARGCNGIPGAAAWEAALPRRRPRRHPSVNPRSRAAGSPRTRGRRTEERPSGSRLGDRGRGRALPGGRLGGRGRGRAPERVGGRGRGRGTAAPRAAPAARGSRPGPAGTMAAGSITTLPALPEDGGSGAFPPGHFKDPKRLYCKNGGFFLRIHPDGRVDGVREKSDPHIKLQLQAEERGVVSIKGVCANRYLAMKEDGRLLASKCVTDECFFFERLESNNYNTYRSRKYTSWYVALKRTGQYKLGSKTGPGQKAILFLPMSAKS
The nature of assay [15]: JC-1 mitochondrial potential readout, lung cancer cells – cell-based, A549, JC-1 fluorescence, basal, 24 h, 100 nL, profiling panel (AID 1138).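 Note: A549 lung adenocarcinoma cells under basal conditions with no added stimulus; test concentration not given here.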 Particulars: higher = more signal.
A further assay has as its system Lefty1. The experiment in a line: Lefty1 protein binding to printed compounds – biochemical, small-molecule microarray, 635/667 nm fluorescence, primary screen (AID 1139). Particulars: fluorescence 635/667, higher = more signal.
In assay [16] the test system is wheat germ agglutinin (Triticum aestivum), Alexa647-labelled. In words: Alexa647-WGA lectin binding to printed small molecules – biochemical, small-molecule microarray, 635/667 nm fluorescence, artefact control for SMM control-protein annotation, profiling panel (AID 1140).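 Note: score merges 667 nm feature emission with signal to noise over triplicate slides.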 Particulars: WGA-A647 binding, 635 nm fluorescence, higher = more signal.
In assay [17] the target is Luciferin 4-monooxygenase (Photinus pyralis) (UniProt P08659). The experiment in a line: inhibition of purified Photinus pyralis luciferase – biochemical, luminescence, purified enzyme, 2006 set, primary screen (AID 1141).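 Note: cell-free assay with purified firefly luciferase at 100 ng per well in PBS; test concentration not given here.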 The conditions noted are these: purified firefly luciferase, SteadyGlo luminescence, 30 min; higher = more signal, called active from +8 up or from −8 down.
Chain of Luciferin 4-monooxygenase (Photinus pyralis) (P08659 whole entry, looked up): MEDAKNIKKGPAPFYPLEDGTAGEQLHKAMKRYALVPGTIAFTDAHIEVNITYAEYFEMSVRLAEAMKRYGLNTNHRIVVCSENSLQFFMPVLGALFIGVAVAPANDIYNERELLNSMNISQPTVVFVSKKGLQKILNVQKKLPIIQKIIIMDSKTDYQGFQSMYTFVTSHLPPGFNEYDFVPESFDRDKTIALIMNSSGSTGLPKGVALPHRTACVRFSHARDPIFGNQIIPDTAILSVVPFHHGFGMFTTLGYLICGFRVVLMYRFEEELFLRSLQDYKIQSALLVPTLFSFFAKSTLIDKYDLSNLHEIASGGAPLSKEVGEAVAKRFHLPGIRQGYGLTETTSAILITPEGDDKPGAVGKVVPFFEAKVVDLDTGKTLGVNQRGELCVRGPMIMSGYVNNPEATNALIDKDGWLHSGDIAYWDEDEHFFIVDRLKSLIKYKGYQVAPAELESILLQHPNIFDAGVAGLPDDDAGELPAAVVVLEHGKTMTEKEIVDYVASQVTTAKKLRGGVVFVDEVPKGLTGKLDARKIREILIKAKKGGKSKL

Calls of active or inactive are those of the source.

Chain of Albumin (Bos taurus) (P02769 whole entry, looked up): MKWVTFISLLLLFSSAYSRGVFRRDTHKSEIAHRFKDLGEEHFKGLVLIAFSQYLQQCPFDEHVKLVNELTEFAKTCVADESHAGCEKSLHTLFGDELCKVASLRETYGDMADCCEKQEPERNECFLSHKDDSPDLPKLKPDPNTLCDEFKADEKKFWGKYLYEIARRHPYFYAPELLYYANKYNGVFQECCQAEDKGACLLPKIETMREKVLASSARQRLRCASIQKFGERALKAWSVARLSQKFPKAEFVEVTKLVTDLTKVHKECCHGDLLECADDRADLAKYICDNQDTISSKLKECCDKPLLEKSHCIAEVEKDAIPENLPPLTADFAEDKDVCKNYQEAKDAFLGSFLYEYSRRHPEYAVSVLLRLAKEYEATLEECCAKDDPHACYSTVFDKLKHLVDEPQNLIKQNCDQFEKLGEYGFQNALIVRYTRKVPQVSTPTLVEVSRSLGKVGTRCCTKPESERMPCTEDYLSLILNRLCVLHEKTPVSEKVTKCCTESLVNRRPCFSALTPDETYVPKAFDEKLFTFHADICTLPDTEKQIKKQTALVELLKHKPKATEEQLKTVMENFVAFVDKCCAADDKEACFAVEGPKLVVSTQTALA
Chain of Focal adhesion kinase 1 (Homo sapiens) (Q05397 whole entry, looked up): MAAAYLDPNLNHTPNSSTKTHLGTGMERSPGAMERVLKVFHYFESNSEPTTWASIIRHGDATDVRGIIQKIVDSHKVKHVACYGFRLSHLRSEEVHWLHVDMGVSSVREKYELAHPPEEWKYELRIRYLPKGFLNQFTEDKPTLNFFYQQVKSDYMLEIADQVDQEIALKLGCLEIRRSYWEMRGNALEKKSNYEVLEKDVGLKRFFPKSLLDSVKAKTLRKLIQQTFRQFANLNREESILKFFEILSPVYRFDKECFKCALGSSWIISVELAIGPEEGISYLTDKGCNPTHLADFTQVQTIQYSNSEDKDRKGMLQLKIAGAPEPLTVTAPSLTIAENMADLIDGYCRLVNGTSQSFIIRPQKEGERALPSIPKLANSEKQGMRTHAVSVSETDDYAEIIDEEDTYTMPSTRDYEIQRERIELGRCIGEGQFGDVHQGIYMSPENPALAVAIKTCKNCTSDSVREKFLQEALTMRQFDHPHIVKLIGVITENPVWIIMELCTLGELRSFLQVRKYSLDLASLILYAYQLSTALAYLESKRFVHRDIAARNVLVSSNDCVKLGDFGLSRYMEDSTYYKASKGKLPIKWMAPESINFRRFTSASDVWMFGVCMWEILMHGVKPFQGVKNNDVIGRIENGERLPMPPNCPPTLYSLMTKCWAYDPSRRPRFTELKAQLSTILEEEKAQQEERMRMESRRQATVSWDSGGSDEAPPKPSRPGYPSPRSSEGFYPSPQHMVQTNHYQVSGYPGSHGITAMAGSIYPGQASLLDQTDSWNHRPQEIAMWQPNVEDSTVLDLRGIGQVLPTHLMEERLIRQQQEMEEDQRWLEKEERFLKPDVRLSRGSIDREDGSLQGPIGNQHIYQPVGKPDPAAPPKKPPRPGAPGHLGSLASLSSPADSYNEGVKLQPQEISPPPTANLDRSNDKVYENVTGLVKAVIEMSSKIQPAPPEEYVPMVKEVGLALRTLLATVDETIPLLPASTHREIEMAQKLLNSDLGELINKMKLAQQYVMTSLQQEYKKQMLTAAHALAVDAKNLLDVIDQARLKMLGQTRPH
Chain of Follistatin (Homo sapiens) (P19883 whole entry, looked up): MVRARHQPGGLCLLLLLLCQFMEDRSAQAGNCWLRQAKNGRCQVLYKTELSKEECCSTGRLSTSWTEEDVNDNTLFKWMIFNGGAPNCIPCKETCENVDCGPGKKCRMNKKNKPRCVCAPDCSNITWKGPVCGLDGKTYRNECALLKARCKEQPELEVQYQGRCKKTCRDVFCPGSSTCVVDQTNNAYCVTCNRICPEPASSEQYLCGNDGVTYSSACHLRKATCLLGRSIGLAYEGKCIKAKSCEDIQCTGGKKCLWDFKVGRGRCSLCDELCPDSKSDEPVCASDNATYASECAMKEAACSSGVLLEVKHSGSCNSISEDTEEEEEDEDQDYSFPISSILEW

As to `C[C@H](c1ccccc1)N1C(=O)[C@H]2[C@@H]3C(=CC[C@H]2C1=O)C(=O)[C@H]1O[C@H]1[C@H]3O`, the composite z-score with Albumin (Bos taurus) is 0.166; in assay [2], -0.111; in [3], -0.147; in assay [4], -0.182; in assay [5], -0.51; in assay [6] it was 0.172. Also, the composite z-score was -0.136 with Sam68 (KHDRBS1); 1.02 in assay [7]; 0.471 in [8]; 1.36 in [9]; 0.336 in assay [10]; 0.204 in assay [11]. Further, the composite z-score in [12] is 0.367; in assay [13], 0.642; in assay [14] it was 0.565; in the assay with Lefty1 it was 0.708; in [16] it was -0.0651. Moreover, the composite Z-score in assay [1] was -0.0238 (inactive). The z-score was -0.732 in assay [15] and -1.47 (inactive) in assay [17].
As for `COC(=O)[C@@H]1N=C(c2ccc(OCCCO)cc2)O[C@@H]1c1ccccc1N=[N+]=[N-]`, the composite z-score is 0.731 with Albumin (Bos taurus); 0.149 in assay [2]; -0.0534 in assay [3]; 0.666 in assay [4]; 1.92 in assay [5]; 0.35 in [6]. The composite z-score in the assay on Sam68 (KHDRBS1) is 1.05; in assay [7], -0.456; in [8], 0.928; in assay [9] it was 1.99; in assay [10], 1.21; in assay [11], 0.942. Also, the composite z-score was 0.077 in assay [12]; 0.499 in assay [13]; -0.253 in assay [14]; -0.394 in the assay with Lefty1; 1.04 in assay [16]. In assay [1], the composite Z-score is -0.384 (inactive). The values for the z-score in assay [15] and in assay [17] were 0.484 and -17.9 (active), respectively.
Regarding `CC(C)C[C@@H]1NC(=O)[C@H]2C[C@@H](C(=O)O)[C@@H](c3ccc(O)cc3)N2C1=O`, the composite z-score with Albumin (Bos taurus) is 0.111; in [2], -0.0311; in [3], -0.0586; in assay [4] it was 0.419; in assay [5] it was 0.666; in assay [6], -0.79. In addition, the composite z-score in the assay with Sam68 (KHDRBS1) was 0.62; in assay [7] it was 0.51; in assay [8], 0.684; in [9], 3.44; in assay [10], -0.526; in assay [11], -0.199. Also, the composite z-score in assay [12] is -0.0448; in assay [13], 1.34; in assay [14], 0.85; in the assay on Lefty1, 0.874; in assay [16], 0.242. Further, the composite Z-score in [1] was -0.2 (inactive). Further, the z-score in [15] was -0.986; in assay [17], -1.2 (inactive).
In the case of `COc1ccc(-c2ccc3c(n2)CCCN3CC(O)CN2CCCc3nc(C)c(C)cc32)cc1` (stereo not given), the composite z-score with Albumin (Bos taurus) was 0.683; in assay [2], 0.713; in assay [3], -0.0017; in assay [4], 0.741; in assay [5], 0.975; in assay [6], 0.677. Moreover, the composite z-score is 1.2 with Sam68 (KHDRBS1); 1.18 in assay [7]; 1.09 in assay [8]; 2.62 in assay [9]; 0.478 in assay [10]; 0.351 in [11]. Moreover, the composite z-score in [12] is 0.733; in assay [13], 1; in assay [14], 0.62; in the assay on Lefty1, 1.05; in assay [16], 1.03. The composite Z-score in assay [1] is 2.43 (inactive). The z-score is 1.7 in assay [15] and -1.2 (inactive) in assay [17].
As for `O=C1[C@H]2[C@H]3[C@H](O)[C@H](O)CC(=NOCc4ccccc4)[C@@H]3CC[C@H]2C(=O)N1Cc1ccccc1`, the composite z-score with Albumin (Bos taurus) is 0.55; in assay [2] it was -0.0043; in [3], -0.14; in [4], 0.251; in [5], -0.256; in assay [6] it was -0.355. Further, the composite z-score in the assay on Sam68 (KHDRBS1) is 0.598; in assay [7], 0.417; in assay [8] it was -0.0677; in assay [9], -0.0529; in [10], 0.719; in assay [11], 0.166. The composite z-score was -0.757 in assay [12]; 0.371 in [13]; 0.47 in assay [14]; 0.597 in the assay with Lefty1; 0.0885 in assay [16]. Also, in assay [1], the composite Z-score is -0.119 (inactive). Moreover, the results for the z-score in [15] and in assay [17] were -0.806 and 1.09 (inactive), respectively.
In the case of `C#CCCCON=C1C[C@@H](O)[C@@H](O)[C@@H]2[C@@H]3C(=O)N(c4cccc(Oc5ccccc5)c4)C(=O)[C@@H]3CC[C@@H]12`, the composite z-score with Albumin (Bos taurus) is 0.487; in assay [2], -0.0311; in [3] it was -0.244; in assay [4], 0.256; in assay [5], 1.77; in [6], -0.164. The composite z-score in the assay with Sam68 (KHDRBS1) was 1.32; in [7], -0.0255; in assay [8], 0.884; in assay [9] it was -0.0428; in [10], 1; in [11], 0.181. The composite z-score in [12] turned out to be 0.945; in assay [13], 0.304; in [14] it was 0.224; in the assay with Lefty1, 0.481; in assay [16], 0.632. Besides, the composite Z-score in [1] is 0.154 (inactive). Moreover, the z-score in [15] was -0.786; in [17], 1.02 (inactive).

The values above are taken from PubChem BioAssay.
